# PubChem BioAssay (NCI)
# Values joined by “and” are separate entries in the source; they are usually repeats but may differ in a detail not shown here. Equal values may be shown once. Compounds without any hit were thinned out: in the full panel of roughly 83,000, 20% have a hit.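 Single-dose data. Exposure time 48 hours. Values below 10 considered active.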 Unmarked numbers belong to inactive results. Active and inactive are the calls of the source.
# Tested on: RPMI-8226 leukemia
# Test: NCI-60 one-dose screen, 48 h (100 = growth as untreated, 0 = no growth, -100 = all killed)
# Conditions: 10 µM
row,SMILES,growth
1,C[C@]12CC[C@H]3[C@@H](CCC4=CC(=O)CC[C@@H]43)[C@@H]1CC[C@@H]2OC(=O)N(CCCl)N=O,5.42% (active)
2,O=[N+]([O-])c1cc[n+]([O-])c2ccccc12,-7.21% (active)
3,O=[N+]([O-])c1ccc(N(CCO)CCO)c2c1no[n+]2[O-],-53.7% (active)
4,O=[N+]([O-])c1ccc(N2CCOCC2)c2c1no[n+]2[O-],-7.12% (active)

# Tested on: OVCAR-8 ovarian
# Test: as above
# Conditions: 10 µM
row,SMILES,growth
1,C[C@]12CC[C@H]3[C@@H](CCC4=CC(=O)CC[C@@H]43)[C@@H]1CC[C@@H]2OC(=O)N(CCCl)N=O,54.3%
2,O=[N+]([O-])c1ccc(N(CCO)CCO)c2c1no[n+]2[O-],2.5% (active)
3,O=[N+]([O-])c1ccc(N2CCOCC2)c2c1no[n+]2[O-],28.1%

# Tested on: OVCAR-5 ovarian
# Test: as above
# Conditions: 10 µM
row,SMILES,growth
1,Cn1c(O)c(N=O)c(=O)n(C)c1=O,116% and 98.1%
2,NNc1ccccc1,90.2%
3,O=C1C=Cc2ccccc2C1=O,120%
4,COc1cc(/C=C/[N+](=O)[O-])cc(Br)c1OC,65.4%
5,C[C@]12CC[C@H]3[C@@H](CCC4=CC(=O)CC[C@@H]43)[C@@H]1CC[C@@H]2OC(=O)N(CCCl)N=O,108%
6,Cc1cc(C(C)(C)c2ccc(O)c(C)c2)ccc1O,88.1%
7,CC[C@@H](C)[C@@H]1NC(=O)C(NC(=O)C(CC(C)C)N(C)C(=O)C2CCCN2C(=O)C(C)O)C(C)OC(=O)C(Cc2ccc(OC)cc2)N(C)C(=O)C2CCCN2C(=O)C(CC(C)C)NC(=O)C(C)C(=O)C(C(C)C)OC(=O)C[C@H]1O (stereo not given in full),-71.8% (active)
8,S=C=NCCc1ccccc1,33.2%
9,O=C1CCC(=O)N1SC(Cl)(Cl)Cl,110%
10,O=[N+]([O-])c1cc[n+]([O-])c2ccccc12,-13.7% (active)
11,O=C(CBr)Nc1ccccc1,128%
12,CN(C)CC1(N)C(=O)NC(=O)NC1=O,97.8%
13,C/C(=C\c1ccc(Cl)c(Cl)c1)[N+](=O)[O-],108% and 104%
14,O=[N+]([O-])c1ccc(N(CCO)CCO)c2c1no[n+]2[O-],18.5%
15,O=[N+]([O-])c1ccc(N2CCOCC2)c2c1no[n+]2[O-],43.8%
16,C/C1=C\[C@H](C)C[C@H](C)OC(=O)C[C@H](c2ccc(O)cc2)NC(=O)[C@@H](Cc2c(Br)[nH]c3ccccc23)N(C)C(=O)[C@H](C)NC(=O)[C@@H](C)C1,-35.1% (active)
17,COc1ccc(/C=C\[N+](=O)[O-])cc1OC,110% and 79.4%
18,[O-][n+]1ccccc1S,59.1%
19,COC12c3c(C)cc(O)c4c(=O)occ(c34)C(=O)C1C13COC(=O)c4c(O)cc(C)c(c41)C(=O)C2C3OC(C)=O (stereo not given),91.4%
20,COC(=O)C1C(O)C(C)C(O)C(C)/C=C\C=C(C)C(=O)Nc2c(C)c(OC(C)=O)c3c(c2O)C(=O)C(C)=C2OCOC(=C23)C(C)=CC(C)(O)C(O)C(C)C1O (stereo not given),77%
21,C=C1C(=O)O[C@@H]2C[C@@H](C)[C@@H]3C=CC(=O)[C@@]3(C)[C@@H](O)[C@H]12,5.71% (active)
22,CC/C(=C/c1ccc(OC)cc1)[N+](=O)[O-],10.9%
23,CCOP(=O)(OCC)/C(C#N)=C/c1ccc(Br)cc1,90.7%
24,O=[N+]([O-])/C=C/c1ccc(Cl)cc1[N+](=O)[O-],75.2%
25,Oc1c(Cl)cc(Cl)c2ccccc12.[Cu+2],127%
26,CN(CCCl)c1ccc(/C=C/C2=[N+](C)c3ccccc3C2(C)C)cc1,70.8%
27,Cc1ccc(NC(=O)CBr)cc1,109%
28,COC(C(=O)C(O)C(C)O)C1Cc2cc3cc(OC4CC(OC(C)=O)C(OC5CC(O)C(OC)C(C)O5)C(C)O4)cc(O)c3c(O)c2C(=O)C1OC1CC(OC2CC(OC3CC(C)(O)C(OC(=O)C(C)C)C(C)O3)C(O)C(C)O2)C(O)C(C)O1 (stereo not given),-43.5% (active)
